Sampled rows, rich in hits. Any-hit rate of the full collection: about 3.6%.
Rango release inh – qHTS Assay for Inhibitors of RanGTP induced Rango (Ran-regulated importin-beta cargo) - Importin beta complex dissociation; Snurportin-1 (Homo sapiens) + GTP-binding nuclear protein Ran (Homo sapiens) + Importin …; Biochemical FRET Rango-importin beta, RanGTP-induced dissociation; Potency, µM (titrated, usually from 46.1 µM), inactives show at the highest dose activity change, negative = inhibition; 340,000 compounds, 0.071% hits; calls by dose curve; also: potency is read from the fitted curve at half-maximal effect; % of control where 0% means no effect; nearly all actives have a fitted effect of over 45% in size
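Two FRET readings bracket the reaction: one 5 min after compound meets Rango–importin beta, another 45 min after RanGTP-RCC1 (0.6 uM Ran, 0.2 uM RCC1, 2 mM GTP) is added. Only the second defines inhibition.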
KAT2A inh – qHTS Assay for Inhibitors of GCN5L2 | Histone acetyltransferase KAT2A (Homo sapiens), Q92830 | GCN5L2 HAT assay, ThioGlo1 CoA-SH fluorescence | Potency, µM (top dose mostly 58.9 µM), inactives show at the top dose activity change, negative = inhibition, hits mostly inhibitors | 390,000 compounds, 0.21% hits; also: potency is read from the fitted curve at half-maximal effect; % is scaled to controls: 0 for no effect and ±100 for the full control effect
Target sequence (Q92830 whole entry, looked up): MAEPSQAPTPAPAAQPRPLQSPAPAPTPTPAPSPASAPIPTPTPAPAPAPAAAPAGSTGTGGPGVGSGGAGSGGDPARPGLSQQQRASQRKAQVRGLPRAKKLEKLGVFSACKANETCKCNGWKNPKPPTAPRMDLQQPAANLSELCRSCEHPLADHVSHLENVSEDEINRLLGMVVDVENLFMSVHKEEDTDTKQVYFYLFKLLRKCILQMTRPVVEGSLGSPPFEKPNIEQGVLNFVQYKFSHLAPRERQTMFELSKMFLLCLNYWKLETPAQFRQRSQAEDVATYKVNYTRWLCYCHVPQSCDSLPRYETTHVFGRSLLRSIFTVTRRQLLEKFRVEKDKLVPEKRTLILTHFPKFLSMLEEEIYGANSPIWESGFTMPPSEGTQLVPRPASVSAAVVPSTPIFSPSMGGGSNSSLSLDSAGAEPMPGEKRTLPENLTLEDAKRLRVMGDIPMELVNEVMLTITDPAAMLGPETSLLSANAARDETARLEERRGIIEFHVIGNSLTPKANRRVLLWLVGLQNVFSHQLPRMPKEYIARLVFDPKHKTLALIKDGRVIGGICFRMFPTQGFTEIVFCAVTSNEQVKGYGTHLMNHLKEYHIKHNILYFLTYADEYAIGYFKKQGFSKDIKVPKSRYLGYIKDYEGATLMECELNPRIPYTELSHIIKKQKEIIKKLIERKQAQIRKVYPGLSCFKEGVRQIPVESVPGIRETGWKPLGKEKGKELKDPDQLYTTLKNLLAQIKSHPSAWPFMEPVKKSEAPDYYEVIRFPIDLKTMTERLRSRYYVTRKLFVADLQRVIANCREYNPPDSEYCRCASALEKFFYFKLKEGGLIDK
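Preincubate 20nM GCN5L2 with compound 15 min, RT → add 50uM ThioGlo1 + 75uM H3(1-25) + 70uM acetyl-CoA → read fluorescence 0 and 20 min. Primary qHTS; fluorescent artifacts likely.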
Rango complex inh – qHTS Assay for Inhibitors of Rango (Ran-regulated importin-beta cargo) - Importin beta complex formation; Importin subunit beta-1 (Homo sapiens), Q14974; Rango CFP/YFP FRET sensor + importin beta, 45 min; Potency, µM (doses to about 92.2 µM), for inactives: at the top dose inhibition of complex formation; 340,000 compounds, 0.031% hits; AID 540263, 2011; calls by dose curve;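 also: potency is read from the fitted curve at half-maximal effect; 0% = DMSO wells and 100% = buffer wells lacking importin beta; nearly all actives have a fitted effect of over 15% in size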
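FRET biosensor (snurportin 1 IBB flanked by EYFP and cerulean), 50 nM, with compound 5 min, then 0.125 microM importin beta in PBS, 1 mM DTT, 0.02% Tween-20, 0.1% BSA. CFP/YFP ratio read after 45 min at room temperature; pre-read flags interference.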
VDR inhibitor – Inhibitors of the vitamin D receptor (VDR): qHTS; AID 504847, 2011; VDR-SRC2-3 peptide fluorescence polarization, 2 h; 400,000 compounds, 0.93% hits; Vitamin D3 receptor (Homo sapiens), P11473; Potency, µM, inactives show max response, negative = inhibition, most hits filed as inhibitors; also: potency is read from the fitted curve at half-maximal effect; % is scaled to controls: 0 for no effect and ±100 for the full control effect
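The screen uses fluorescence polarization to detect compounds that interfere with recruitment of the SRC2-3 coactivator peptide to VDR; plates are read after 2 h at room temperature.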
PI5P4K alpha inh – qHTS for Inhibitors of phosphatidylinositol 5-phosphate 4-kinase (PI5P4K) | 330,000 compounds, 1.2% hits | max response, % | PI5P4Kalpha enzyme, ADP-Glo luminescence, 60 min; active compounds read low | AID 652105, 2013 | Phosphatidylinositol 5-phosphate 4-kinase type-2 alpha (Homo sapiens), P48426; active = max response of -50% or lower; inconclusive = between -30% and -50%; inactive = -30% or higher; also: value at the top dose of about 77 µM; % is scaled to controls: 0 for no effect and ±100 for the full control effect
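Controls without substrate or without enzyme flank wells where PI5P4Kalpha converts substrate using 5 microM ATP (final). Incubation lasts 60 minutes at room temperature; ADP formed is read by ADP-Glo luminescence.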
PLK1 PBD inh – qHTS for Inhibitors of PLK1-PDB (polo-like kinase 1 - polo-box domain): Primary Screen | Serine/threonine-protein kinase PLK1 (Homo sapiens), P53350 | Plk1 PBD binding of FITC phosphopeptide, fluorescence polarization | Potency, µM, for the others: max response, negative = inhibition, most hits filed as inhibitors | 360,000 compounds, 2.8% hits | AID 720504, 2013; also: potency is read from the fitted curve at half-maximal effect; series mostly up to about 57 µM; % is scaled to controls: 0 for no effect and ±100 for the full control effect; nearly all actives have a fitted effect of over 65% in size
An asterisk follows results filed as active; ? = inconclusive; / = no result given. Unless noted, calls follow the shape of the dose curve; as a rule, active = well fitted curve in the direction sought with a large enough effect; inconclusive = small, poorly fitted or top-dose-only effect, or another doubt; inactive = no such curve, though single readings can be large; an effect the other way counts as inactive or inconclusive.

SMILES | Rango release inh | KAT2A inh | Rango complex inh | VDR inhibitor | PI5P4K alpha inh | PLK1 PBD inh
Cc1c(C#N)c(O)[nH]c(=O)c1N=Nc1ccc(S(N)(=O)=O)cc1 | 16% | -24% | -2% | 3% | -76* | -17%
COCCn1c(CCC(=O)Nc2ccc(C)c(Cl)c2)nc2cccnc21 | / | 1% | / | 12% | / | /
O=S(=O)(Nc1nc2ccccc2nc1N1CCc2ccccc2C1)c1ccc(Cl)cc1 | 1% | -16% | ? | -12% | 11 | 21µM*
Cc1ccc(C(=O)NN2C(=O)c3ccc(S(=O)(=O)c4ccc(C(=O)O)cc4)cc3C2=O)cc1 | -6% | -2% | 5% | 40µM* | -13 | 21µM*
O=C(/C=C/c1ccccc1O)c1ccccc1 | 21% | / | 2% | 28µM* | -4 | -24%
CCOC(=O)C1C2C=CC3(CN(Cc4cccs4)C(=O)C13)O2 (stereo not drawn) | 27% | -6% | -2% | -8% | -27 | 17µM*
CN(C)C(=O)N1CCN(C(=O)c2ccco2)CC1 | 5% | -4% | 4% | -4% | -2 | -5%
O=C1NC(=Nc2ccccc2Cl)S/C1=C\c1cccc([N+](=O)[O-])c1 | 20% | -20% | 0% | ? | -27 | 27µM*
CCCC1=NN2C(=N)/C(=C\c3cc(C)n(Cc4ccccc4)c3C)C(=O)N=C2S1 | ? | -6% | ? | -1% | 1 | ?
N#C/C(=C/c1ccc(N2CCCCCC2)o1)c1cccc(F)c1 | ? | -29% | ? | 45µM* | / | -10%
CNC(=O)C1CCC(Cn2c(=O)c3sccc3n(CC(=O)NCc3ccccc3)c2=O)CC1 (stereo not drawn) | / | 11% | / | 10% | / | /
Nc1nc2c(c(=O)[nH]1)C(c1ccccc1)C1=C(N2)c2ccccc2C1=O (stereo not drawn) | ? | -15% | ? | -29% | -25 | -9%
Cc1ccc(NC(=O)C(=O)NCC(c2cccnc2)N2CCc3ccccc3C2)cc1 (stereo not drawn) | / | 0% | / | 6% | / | /
CC(=O)Nc1sc2c(c1C#N)CCCC2 | 3% | / | -2% | 1% | 2 | -7%
Cc1nc(SCC(=O)c2ccccc2)n[nH]1 | 16% | ? | 0% | 50µM* | -53* | 27µM*
CC(C)=CCCC1(C)C=Cc2c(O)c3c(c(CC=C(C)C)c2O1)OC12C(=CCCC1C(C)(C)O[C@@]2(C/C=C(\C)C(=O)O)C(=O)O)C3=O (stereo partly drawn) | / | 35µM* | / | 45µM* | / | /
CCCOc1ccc(C(=O)CCN2CCCCC2)cc1 | 5% | -3% | -2% | 40µM* | 0 | 13µM*
C=CCSc1nc2ccccc2c(=O)[nH]1 | -14% | -2% | ? | 16% | -3 | 1%
CCOC(=O)NC(=O)COC(=O)CCCSc1nc2ccccc2s1 | -15% | -10% | 1% | 24% | -11 | -19%
COc1ccc(-c2nc(-c3ccccc3)c(-c3ccc(F)cc3)[nH]2)c(OC)c1C | / | -5% | / | -19% | / | /
CC(=O)c1ccc(N2CCN(CC(=O)N(CC(C)C)c3c(N)n(CC(C)C)c(=O)[nH]c3=O)CC2)cc1 | -18% | -7% | -3% | -11% | 2 | 6%
CCSc1nnc(NC(=O)CSc2nccn2-c2cccc(C)c2C)s1 | 5% | -9% | 1% | ? | -19 | 3.8µM*
COC(=O)C1=CN(Cc2ccccc2)C=C(C(=O)OC)C1c1ccc(OC)c(OC)c1 | 13µM* | -3% | ? | -3% | 1 | -1%
O=c1[nH]c(/C=C/c2ccc([N+](=O)[O-])cc2)c([N+](=O)[O-])c(=O)[nH]1 | -5% | -7% | -4% | ? | -66* | -5%
CCCCOc1ccc(C(=O)CCN2CCOCC2)cc1 | -1% | -10% | -4% | 32µM* | -2 | 24µM*
SMILES | Rango release inh | KAT2A inh | Rango complex inh | VDR inhibitor | PI5P4K alpha inh | PLK1 PBD inh
O=C(Nc1ccc(S(=O)(=O)Nc2nccs2)cc1)c1cc(-c2ccccc2Cl)nc2ccccc12 | -11% | -7% | 1% | -2% | ? | 30µM*
O=C(COC(=O)CSc1cc(Cl)ccc1Cl)NCc1ccc2c(c1)OCO2 | 2% | -2% | 0% | -18% | -3 | 27µM*
CC(=O)Nc1ccc(C)cc1 | 1% | -30% | 5% | -19% | -3 | -8%
CCN(CC(=O)NCc1ccc(F)cc1)C(=O)/C=C/c1cccs1 | 8% | 1% | -2% | 11% | -18 | 27µM*
O=C(CSc1nc2c(c(=O)[nH]1)CCC2)Nc1ccccc1F | / | -9% | / | 7% | / | /
Cc1ccc(C2C(C#N)=C(N)Oc3n[nH]c(-c4ccccc4)c32)o1 (stereo not drawn) | -14% | -3% | 3% | 25µM* | -67* | 3.4µM*
COc1cc(OC)c(NC(=O)CSC2=Nc3ccccc3N=C(c3ccc(F)cc3)C2)cc1Cl | / | 1% | / | 8% | / | /
COc1ccc(-c2c3c(=O)n(C)c(=O)n(C)c3c3n2-c2ccccc2NC3c2ccco2)cc1 (stereo not drawn) | / | -3% | / | 8% | / | /
Cn1c(=O)[nH]c(=O)c2c1nc(SCCO)n2Cc1ccccc1Cl | -6% | -18% | -2% | -8% | -2 | 24µM*
CN(C(=O)C1=CC(c2ccc3c(c2)OCO3)=NS(=O)(=O)N1C)c1ccccc1 | / | -6% | / | 19% | / | /
c1ccc(CCn2nnc3ccccc32)cc1 | -18% | -4% | 0% | -23% | -3 | 21µM*
COc1ccc(C)cc1Nc1nc(C)nc2sc(C)cc12 | 7% | -1% | 2% | ? | -3 | 30µM*
CCC(C)NC(=O)c1cccc(NC(=O)c2nsc3ccccc23)c1 (stereo not drawn) | / | -5% | / | 10% | / | /
Clc1ccc(-c2cn3cc(Cl)ccc3n2)cc1 | -5% | 15% | ? | -12% | -1 | -9%
CO/N=C/C(=N\Nc1ccccc1)C(=O)c1ccccc1 | -1% | -4% | -1% | -25% | 14 | 24µM*
O=C(NC1CCCC1)c1ccc(CSc2nc3cccnc3n2Cc2ccccc2F)cc1 | / | 2% | / | 5% | / | /

Screening results (PubChem)
